Assay results reported in PubChem BioAssay (EPA / NIEHS).
Activity calls are given as the source filed them. Rule for the calls: active = hit-call score of the fitted dose curve at least 0.9, where 1 is the maximum; inactive = score below 0.9.

Key:
Conditions in all cases: mRNA level, 48 h; actives raise or lower the signal
[1] = read-out: cysteine-aspartic acid protease (CASP8), CASP8 (gene 841); experiment: LTEA_HepaRG_CASP8: Life Technologies and Expression Analysis (LTEA) Assay for cysteine-aspartic acid protease (CASP8) using HepaRG (AID 2283480)
Procedure, shortened: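 Differentiated HepaRG cells in serum-free induction medium, 48 h exposure, eight-point half-log series from 100 uM in 0.5% DMSO, duplicates. CASP8 mRNA by qRT-PCR, normalized to ACTB, GAPDH, POLR2A; bidirectional fit versus DMSO.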

[2] = read-out: Cytochrome P450 (CYP2B6), CYP2B6 (gene 1555); experiment: LTEA_HepaRG_CYP2B6: Life Technologies and Expression Analysis (LTEA) Assay for Cytochrome P450 (CYP2B6) using HepaRG (AID 2283481)
Procedure, shortened: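 Differentiated HepaRG cells, serum-free induction medium, exposed 48 h in duplicate to 8-point half-log concentrations from 100 uM in 0.5% DMSO. CYP2B6 mRNA by qRT-PCR, normalized to ACTB, GAPDH, POLR2A; bidirectional fit versus DMSO.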

[3] = read-out: Cytochrome P450 2C19 (Homo sapiens) (UniProt P33261); experiment: LTEA_HepaRG_CYP2C19: Life Technologies and Expression Analysis (LTEA) Assay for CYP2C19 using HepaRG (AID 2283482)
Procedure, shortened: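 Differentiated human HepaRG cells were exposed for 48 h in serum-free induction medium to 8 concentrations (top 100 uM, half-log steps, 0.5% DMSO). CYP2C19 mRNA was measured by qRT-PCR, normalized to ACTB/GAPDH/POLR2A, and fitted bidirectionally against DMSO.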

CYP2C8 (gene 1558) = experiment: LTEA_HepaRG_CYP2C8: Life Technologies and Expression Analysis (LTEA) Assay for CYP2C8 using HepaRG (AID 2283483)
Procedure, shortened: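 Differentiated HepaRG cells in serum-free induction medium exposed 48 h in duplicate to 8 half-log concentrations from 100 uM in 0.5% DMSO. CYP2C8 mRNA by qRT-PCR normalized to ACTB, GAPDH, POLR2A; bidirectional fit versus DMSO.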

CYP2C9 (gene 1559) = experiment: LTEA_HepaRG_CYP2C9: Life Technologies and Expression Analysis (LTEA) Assay for CYP2C9 using HepaRG (AID 2283484)
Procedure, shortened: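 Differentiated human HepaRG cells in serum-free induction medium were exposed 48 h to chemicals in 8-point half-log series from 100 uM (0.5% DMSO), in duplicate. CYP2C9 mRNA was measured by qRT-PCR, normalized to ACTB/GAPDH/POLR2A, with bidirectional fitting versus DMSO.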

CYP2E1 (gene 1571) = experiment: LTEA_HepaRG_CYP2E1: Life Technologies and Expression Analysis (LTEA) Assay for CYP2E1 using HepaRG (AID 2283485)
Procedure, shortened: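 HepaRG cells, plated 48 h, then exposed 48 h in serum-free induction medium to eight half-log concentrations from 100 uM in 0.5% DMSO, duplicate. CYP2E1 mRNA by qRT-PCR, normalized to ACTB/GAPDH/POLR2A; bidirectional fit versus DMSO.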

CYP4A11 (gene 1579) = experiment: LTEA_HepaRG_CYP4A11: Life Technologies and Expression Analysis (LTEA) Assay for CYP4A11 using HepaRG (AID 2283486)
Procedure, shortened: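 Differentiated HepaRG cells, serum-free induction medium, exposed 48 h in duplicate to 8-point half-log series from 100 uM in 0.5% DMSO. CYP4A11 mRNA measured by qRT-PCR, normalized to ACTB, GAPDH, POLR2A; bidirectional fit versus DMSO.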

[4] = read-out: Cytochrome P450 3A4 (Homo sapiens) (UniProt P08684); experiment: LTEA_HepaRG_CYP3A4: Life Technologies and Expression Analysis (LTEA) Assay for CYP3A4 using HepaRG (AID 2283487)
Procedure, shortened: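 HepaRG, 48 h exposure, 8-pt CRC from 100 uM (half-log), 0.5% DMSO, duplicates; serum-free induction medium. Readout: CYP3A4 mRNA, qRT-PCR, ACTB/GAPDH/POLR2A normalization. Bidirectional fit vs DMSO.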

[5] = read-out: DNA damage-inducible transcript 3 (DDIT3), DDIT3 (gene 1649); experiment: LTEA_HepaRG_DDIT3: Life Technologies and Expression Analysis (LTEA) Assay for DNA damage-inducible transcript 3 (DDIT3) using HepaRG (AID 2283488)
Procedure, shortened: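 HepaRG cells, 48 h after plating, exposed 48 h in serum-free induction medium to 8 half-log concentrations up to 100 uM in 0.5% DMSO, in duplicate. DDIT3 mRNA measured by TaqMan qRT-PCR, normalized to ACTB, GAPDH and POLR2A. Fitted bidirectionally against DMSO.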

[6] = read-out: Pro-epidermal growth factor (Homo sapiens) (UniProt P01133); experiment: LTEA_HepaRG_EGF: Life Technologies and Expression Analysis (LTEA) Assay for Epidermal growth factor (EGF) using HepaRG (AID 2283489)
Procedure, shortened: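 Differentiated human HepaRG cells, plated 48 h then switched to serum-free induction medium, were exposed for 48 h to test chemicals (8-point half-log series, top 100 uM, 0.5% DMSO). EGF mRNA was quantified by qRT-PCR, normalized to ACTB, GAPDH, POLR2A.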

Measured: AC50

Chain of Cytochrome P450 3A4 (Homo sapiens) (P08684 whole entry, looked up): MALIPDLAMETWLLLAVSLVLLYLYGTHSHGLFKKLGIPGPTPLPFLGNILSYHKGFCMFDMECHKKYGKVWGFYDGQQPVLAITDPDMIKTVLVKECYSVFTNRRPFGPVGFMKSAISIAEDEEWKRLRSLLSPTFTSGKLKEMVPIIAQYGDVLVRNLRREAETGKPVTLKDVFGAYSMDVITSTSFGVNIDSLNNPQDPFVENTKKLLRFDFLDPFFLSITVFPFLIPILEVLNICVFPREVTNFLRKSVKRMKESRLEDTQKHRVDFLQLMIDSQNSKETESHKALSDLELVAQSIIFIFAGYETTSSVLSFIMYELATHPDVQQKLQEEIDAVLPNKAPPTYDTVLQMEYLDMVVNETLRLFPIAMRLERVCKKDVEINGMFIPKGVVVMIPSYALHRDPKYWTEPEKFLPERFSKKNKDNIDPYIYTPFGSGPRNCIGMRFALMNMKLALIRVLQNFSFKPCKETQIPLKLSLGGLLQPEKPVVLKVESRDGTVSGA
Chain of Cytochrome P450 2C19 (Homo sapiens) (P33261 whole entry, looked up): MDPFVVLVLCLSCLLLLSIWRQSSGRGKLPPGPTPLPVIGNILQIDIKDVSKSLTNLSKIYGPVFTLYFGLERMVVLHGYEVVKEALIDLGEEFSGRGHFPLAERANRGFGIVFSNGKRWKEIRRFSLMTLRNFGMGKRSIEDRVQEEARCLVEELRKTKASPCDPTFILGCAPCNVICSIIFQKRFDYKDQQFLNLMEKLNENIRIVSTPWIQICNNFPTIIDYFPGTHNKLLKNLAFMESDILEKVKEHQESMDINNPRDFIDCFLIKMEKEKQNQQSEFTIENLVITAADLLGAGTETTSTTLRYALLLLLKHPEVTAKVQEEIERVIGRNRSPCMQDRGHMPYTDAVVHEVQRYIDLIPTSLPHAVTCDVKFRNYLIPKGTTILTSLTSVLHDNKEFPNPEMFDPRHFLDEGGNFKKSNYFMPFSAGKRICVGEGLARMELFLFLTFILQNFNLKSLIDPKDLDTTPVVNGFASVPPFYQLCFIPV

CC(C)COC(=O)c1ccccc1C(=O)OCC(C)C
inactive: all assays above

Clc1ccc(C(c2ccc(Cl)cc2)C(Cl)(Cl)Cl)cc1
active: [2] 1.14 µM | [3] 2.78 µM | CYP2C8 (gene 1558) 12.5 µM | CYP2C9 (gene 1559) 0.549 µM | CYP2E1 (gene 1571) 50 µM | CYP4A11 (gene 1579) 50 µM | [5] 50 µM
inactive: [1]

O=C(N[C@H](c1ccccc1)[C@@H]1CN2CCC1CC2)c1c(Cl)ccc(C(F)(F)F)c1Cl
active: [1] 73.7 µM | [2] 42 µM | [3] 75.2 µM | CYP2C9 (gene 1559) 69.5 µM | CYP2E1 (gene 1571) 44.5 µM | CYP4A11 (gene 1579) 35.4 µM | [4] 81.2 µM | [5] 36.3 µM | [6] 73.1 µM
inactive: CYP2C8 (gene 1558)

Cc1ccc(N=C=O)cc1N=C=O
active: CYP2C9 (gene 1559) 50 µM | CYP2E1 (gene 1571) 31.1 µM | CYP4A11 (gene 1579) 20.8 µM | [5] 13.3 µM
inactive: all other assays above

c1ccc(C2CO2)cc1 (stereo unspecified)
inactive: all assays above

CCCCCCCCn1sccc1=O
inactive: [1] | [5] | [6]
active: [2] 87 µM | [3] 81.8 µM | CYP2C8 (gene 1558) 85.9 µM | CYP2C9 (gene 1559) 85.3 µM | CYP2E1 (gene 1571) 84.2 µM | CYP4A11 (gene 1579) 91.1 µM | [4] 81.4 µM

COC(=O)Nc1nc2ccccc2[nH]1
active: [2] 3.97 µM
not listed: [4]
inactive: all other assays above

CN(C)c1ccc(C(=O)c2ccc(N(C)C)cc2)cc1
active: [2] 12.2 µM | CYP2E1 (gene 1571) 50 µM | CYP4A11 (gene 1579) 50 µM
not listed: [4]
inactive: all other assays above

c1ccc(N=Nc2ccccc2)cc1
not listed: [4] | [6]
inactive: all other assays above

C1=Cc2cccc3cccc1c23
active: [2] 37.8 µM
not listed: CYP2E1 (gene 1571) | [6]
inactive: all other assays above

CC(C)(C)OOC(C)(C)CCC(C)(C)OOC(C)(C)C
not listed: [1] | [6]
inactive: all other assays above

CN(C)[C@@H]1C(=O)C(C(N)=O)=C(O)[C@@]2(O)C(=O)C3=C(O)c4c(O)cccc4[C@@](C)(O)[C@H]3C[C@@H]12
not listed: CYP2C9 (gene 1559) | [6]
inactive: all other assays above

CN(C)C(=O)Nc1ccc(Cl)cc1
active: [2] 22.5 µM | CYP2E1 (gene 1571) 50 µM
inactive: all other assays above

C[C@]12C=CC3=C4CCC(=O)C=C4CC[C@H]3[C@@H]1CC[C@@H]2O
inactive: [1] | [5] | [6]
active: [3] 65.3 µM | CYP2C9 (gene 1559) 50 µM | [4] 0.458 µM

CC(C)(C)OOC(=O)c1ccccc1
inactive: all assays above

Cc1cc(N=Nc2ccccc2C)ccc1N
inactive: [1] | [5] | [6]
active: [2] 5.08 µM | [3] 4.72 µM | CYP2C8 (gene 1558) 5.98 µM | CYP2C9 (gene 1559) 4.8 µM | CYP2E1 (gene 1571) 12.8 µM | CYP4A11 (gene 1579) 4.52 µM | [4] 2.94 µM

Nc1ccc(Oc2ccc(N)cc2)cc1
active: [2] 67 µM
inactive: all other assays above

O=C(O)C1C2CCC(O2)C1C(=O)O (stereo unspecified)
active: [2] 77.7 µM | [3] 82 µM | CYP2C8 (gene 1558) 58.9 µM | CYP2C9 (gene 1559) 86.7 µM | CYP2E1 (gene 1571) 45.4 µM | CYP4A11 (gene 1579) 50 µM | [4] 79.7 µM | [5] 50 µM

O=[N+]([O-])c1ccc(Oc2ccc(Cl)cc2Cl)cc1
active: [2] 12.8 µM | [3] 12.4 µM | CYP2E1 (gene 1571) 58 µM | [5] 50 µM
not listed: [4]
inactive: all other assays above

Cn1cc(-c2ccccc2)c(=O)c(-c2cccc(C(F)(F)F)c2)c1
active: [2] 1.09 µM | [3] 4.63 µM | CYP2C8 (gene 1558) 3.59 µM | CYP2C9 (gene 1559) 0.468 µM | CYP2E1 (gene 1571) 11.9 µM | [4] 2.92 µM | [5] 89.8 µM
inactive: [1] | CYP4A11 (gene 1579) | [6]
